Active and inactive are the calls of the source.
Experiments:
[1] = system: PRMT1 (protein arginine N-methyltransferase 1); assay: small molecules binding arginine methyltransferase PRMT1 – biochemical, small-molecule microarray, 635 nm fluorescence, primary screen (AID 1088); settings: higher = more signal;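 note: binding of Prmt1 protein to compounds spotted on small-molecule microarray slides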
[2] = growth effects on S. cerevisiae YJM789 – YJM789 clinical isolate, OD600, 24 h, basal, primary screen (AID 1089); settings: higher = more signal, called active from +8 up or from −8 down;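 note: growth of clinical yeast isolate S. cerevisiae YJM 789 seeded 1000 cells per well; test concentration not given here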
[3] = S. pombe growth modifiers, basal conditions – strain 972, OD600, 24 h, no modulator, primary screen (AID 1090);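 note: basal condition with compound alone and no growth modifier present; test concentration not given here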; settings: S. pombe 972 growth, higher = more signal, called active from +8 up or from −8 down
[4] = budding yeast growth modifiers under rapamycin – strain BY4716, OD600, 96 h, primary screen (AID 1091); note: test concentration not given here; settings: S. cerevisiae BY4716 + rapamycin, higher = more signal, called active from +8 up or from −8 down
[5] = target: Torsin-1A-interacting protein 2 (Homo sapiens) (UniProt Q8NFQ8); assay: small molecules binding lysate-expressed LULL1 – cell lysate, human LULL1 lysate, 635/667 nm fluorescence, primary screen (AID 1092); settings: small-molecule microarray, hLULL1 lysate binding, 635 nm fluorescence; higher = more signal;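 note: probe is lysate of COS7 cells overexpressing human LULL1; score merges per-feature 667 nm fluorescence with signal-to-noise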
[6] = optical density change of DRC41 E. coli – strain DRC41, OD650, 24 h, E. coli filamentation project, primary screen (AID 1093);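 note: MC1000 strain lacking acrAB efflux and sulA so SOS filamentation is blocked; test concentration not given here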; settings: E. coli DRC41 growth, higher = more signal, called active from +8 up or from −8 down
[7] = probe aLefty2 binding to arrayed compounds – biochemical, biotinylated probe, 635/667 nm fluorescence, primary screen (AID 1094); settings: small-molecule microarray, higher = more signal;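 note: score merges spot fluorescence near 667 nm with spot signal-to-noise ratio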
[8] = system: Noggin (protein binding on small-molecule microarray); assay: small molecules binding Noggin protein – biochemical, 635/667 nm fluorescence, primary screen (AID 1095); settings: 635 nm fluorescence, higher = more signal;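 note: score merges 667 nm feature fluorescence with signal to noise over triplicate slides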
[9] = target: Neurogenic locus notch homolog protein 3 (Homo sapiens) (UniProt Q9UM47); assay: small molecules binding NOTCH3 protein – biochemical, 635/667 nm fluorescence, primary screen (AID 1096); settings: small-molecule microarray, 635 nm fluorescence, higher = more signal
[10] = probe aEGFR binding to arrayed compounds – biochemical, biotinylated probe, 635/667 nm fluorescence, primary screen (AID 1097); settings: small-molecule microarray, higher = more signal;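 note: probe is a biotinylated anti-EGFR antibody binding compounds printed on slides; score combines fluorescence near 667 nm and signal to noise of each spot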

Chain of Torsin-1A-interacting protein 2 (Homo sapiens) (Q8NFQ8 whole entry, looked up): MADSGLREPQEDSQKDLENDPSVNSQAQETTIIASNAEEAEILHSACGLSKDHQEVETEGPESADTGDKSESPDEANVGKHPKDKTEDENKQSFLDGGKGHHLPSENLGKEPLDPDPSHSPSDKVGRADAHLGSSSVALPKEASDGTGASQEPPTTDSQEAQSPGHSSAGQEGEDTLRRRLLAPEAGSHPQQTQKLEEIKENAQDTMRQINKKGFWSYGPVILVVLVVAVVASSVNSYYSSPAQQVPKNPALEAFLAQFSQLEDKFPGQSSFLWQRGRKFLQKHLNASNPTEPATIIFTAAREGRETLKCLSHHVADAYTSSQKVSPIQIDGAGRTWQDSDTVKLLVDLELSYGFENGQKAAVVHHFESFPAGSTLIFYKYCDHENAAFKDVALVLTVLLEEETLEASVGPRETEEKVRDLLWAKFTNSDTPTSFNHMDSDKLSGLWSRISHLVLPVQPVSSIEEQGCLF
Chain of Neurogenic locus notch homolog protein 3 (Homo sapiens) (Q9UM47 whole entry, looked up): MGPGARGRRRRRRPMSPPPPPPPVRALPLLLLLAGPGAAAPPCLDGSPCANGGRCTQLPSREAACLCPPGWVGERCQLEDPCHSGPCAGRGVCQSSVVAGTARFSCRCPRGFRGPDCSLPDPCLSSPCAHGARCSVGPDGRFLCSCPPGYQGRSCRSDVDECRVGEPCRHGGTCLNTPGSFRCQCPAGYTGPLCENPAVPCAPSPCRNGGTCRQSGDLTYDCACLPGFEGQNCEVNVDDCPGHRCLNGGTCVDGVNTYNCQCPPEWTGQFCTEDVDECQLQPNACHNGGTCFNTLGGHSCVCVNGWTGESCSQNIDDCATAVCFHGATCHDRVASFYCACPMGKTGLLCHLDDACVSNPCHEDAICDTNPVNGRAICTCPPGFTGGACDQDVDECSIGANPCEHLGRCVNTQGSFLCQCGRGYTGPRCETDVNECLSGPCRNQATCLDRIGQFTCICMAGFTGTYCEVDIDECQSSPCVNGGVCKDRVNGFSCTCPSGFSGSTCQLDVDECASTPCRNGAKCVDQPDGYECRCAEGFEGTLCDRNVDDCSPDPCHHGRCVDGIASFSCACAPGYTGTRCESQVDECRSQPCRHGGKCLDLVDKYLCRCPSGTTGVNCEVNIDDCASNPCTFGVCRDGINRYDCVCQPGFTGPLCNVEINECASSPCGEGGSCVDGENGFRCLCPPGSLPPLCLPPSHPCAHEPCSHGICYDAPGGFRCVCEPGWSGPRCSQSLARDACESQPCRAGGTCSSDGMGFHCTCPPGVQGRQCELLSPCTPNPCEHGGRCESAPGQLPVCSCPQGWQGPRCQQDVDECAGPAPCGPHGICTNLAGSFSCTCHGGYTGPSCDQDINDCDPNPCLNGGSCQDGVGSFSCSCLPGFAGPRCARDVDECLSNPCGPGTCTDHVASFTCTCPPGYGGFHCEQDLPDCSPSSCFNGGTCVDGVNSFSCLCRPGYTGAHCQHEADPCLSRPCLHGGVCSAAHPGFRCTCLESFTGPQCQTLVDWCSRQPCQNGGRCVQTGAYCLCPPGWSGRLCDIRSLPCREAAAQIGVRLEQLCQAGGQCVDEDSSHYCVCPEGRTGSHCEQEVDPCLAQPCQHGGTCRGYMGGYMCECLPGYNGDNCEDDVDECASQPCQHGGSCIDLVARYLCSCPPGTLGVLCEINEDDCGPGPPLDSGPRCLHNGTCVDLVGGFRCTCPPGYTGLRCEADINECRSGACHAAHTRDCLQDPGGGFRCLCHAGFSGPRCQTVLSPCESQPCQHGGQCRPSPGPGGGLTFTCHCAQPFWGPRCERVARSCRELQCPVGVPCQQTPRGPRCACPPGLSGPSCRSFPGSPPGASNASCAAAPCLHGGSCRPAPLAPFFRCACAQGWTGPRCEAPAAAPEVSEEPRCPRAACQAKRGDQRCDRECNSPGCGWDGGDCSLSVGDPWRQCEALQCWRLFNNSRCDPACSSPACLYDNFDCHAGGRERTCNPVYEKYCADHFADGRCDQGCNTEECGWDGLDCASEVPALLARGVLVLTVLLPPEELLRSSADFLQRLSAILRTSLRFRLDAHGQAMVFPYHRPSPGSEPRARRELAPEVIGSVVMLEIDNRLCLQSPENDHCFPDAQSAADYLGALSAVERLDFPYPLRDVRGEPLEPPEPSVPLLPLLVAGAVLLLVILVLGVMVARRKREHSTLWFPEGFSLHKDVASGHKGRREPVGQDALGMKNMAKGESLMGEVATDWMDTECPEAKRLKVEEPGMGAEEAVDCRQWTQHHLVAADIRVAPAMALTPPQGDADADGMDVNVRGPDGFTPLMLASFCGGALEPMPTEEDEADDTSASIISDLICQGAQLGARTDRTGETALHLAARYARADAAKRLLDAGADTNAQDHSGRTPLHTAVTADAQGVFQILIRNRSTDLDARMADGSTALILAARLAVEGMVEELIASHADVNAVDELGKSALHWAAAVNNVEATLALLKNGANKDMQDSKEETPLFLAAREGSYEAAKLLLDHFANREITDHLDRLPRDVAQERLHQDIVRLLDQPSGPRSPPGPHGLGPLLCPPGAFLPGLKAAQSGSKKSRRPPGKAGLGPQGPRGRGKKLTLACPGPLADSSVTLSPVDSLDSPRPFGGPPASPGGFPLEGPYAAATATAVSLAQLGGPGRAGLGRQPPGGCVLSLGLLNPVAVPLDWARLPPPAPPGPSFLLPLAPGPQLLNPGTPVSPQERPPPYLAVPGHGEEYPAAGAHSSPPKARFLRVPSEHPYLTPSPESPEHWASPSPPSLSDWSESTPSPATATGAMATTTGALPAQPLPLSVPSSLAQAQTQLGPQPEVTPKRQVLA

Row | Structure (SMILES) | composite z-score [1] | z-score [2] | z-score [3] | z-score [4] | composite z-score [5] | z-score [6] | composite z-score [7] | composite z-score [8] | composite z-score [9] | composite z-score [10]
1 | CCCCCN1CC=CC23O[C@@H]4/C=C\CCC(C)OC(=O)C4[C@H]2C(=O)N(C(CO)C(C)C)[C@@H]3C1=O (stereo not given in full) | 0.0839 | -0.646 (inactive) | -0.957 (inactive) | -1.02 (inactive) | 2.1 | 1.5 (inactive) | -0.506 | -0.087 | 0.165 | -0.14
2 | CN(C)c1ccc(C(O)C2C=CC3C(=O)NC(=O)C3N2Nc2ccccn2)cc1 (stereo not given) | 0.757 | -0.0671 (inactive) | 0.716 (inactive) | 0.504 (inactive) | 1.31 | -1.26 (inactive) | -0.118 | 0.438 | 1 | 0.107
3 | C=C(COC)/C(=C/C[C@H](OC(=O)c1ccncc1)c1ccc(CO)o1)c1cnc2ccccc2c1 | 1.54 | 0.685 (inactive) | -0.694 (inactive) | 0.662 (inactive) | 1.34 | -0.148 (inactive) | -0.114 | 0.84 | 1.09 | -0.0805
4 | CC(C)[Si](C#CCCCC#N)(O[C@H](c1ccccc1)c1cn(Cc2ccccc2)nn1)C(C)C | 1.36 | -1.45 (inactive) | -2.74 (inactive) | -2.8 (inactive) | 0.573 | 1.84 (inactive) | -0.119 | 0.509 | 1.09 | -0.0681
5 | CCCCCCc1nc(Cc2cc(OC)c(OC)c(OC)c2)cc2c1[Si](C(C)C)(C(C)C)OC2 | -0.114 | 0.654 (inactive) | -0.0595 (inactive) | 0.0907 (inactive) | -0.233 | -0.527 (inactive) | -0.0985 | 0.158 | -0.0693 | -0.232
6 | COC(=O)C(CC#Cc1ccc2c(c1)[C@]1(C(=O)N2)[C@H](c2ccc(O)cc2)N2[C@H](c3ccccc3)[C@H](c3ccccc3)OC(=O)[C@H]2[C@@H]1C(=O)NC[C@H](O)c1ccccc1)C(=O)OC | 1.55 | 0.31 (inactive) | 0.174 (inactive) | -0.131 (inactive) | 1.97 | -0.968 (inactive) | 0.0634 | 0.668 | 1.09 | 0.128
7 | O=C1OCCC=C[C@H]2OC34C=CCN(c5ccc6ccccc6c5)C(=O)[C@H]3N(CCCO)C(=O)[C@@H]4C12 (stereo not given in full) | -1.63 | 0.312 (inactive) | -0.951 (inactive) | 0.345 (inactive) | -0.939 | 0.843 (inactive) | -0.222 | -2.16 | -1.19 | -0.295
8 | C=C[C@@H](CO)N(Cc1ccc(OC)cc1)S(=O)(=O)c1ccc(Br)cc1 | -0.043 | -3.19 (inactive) | -6.8 (inactive) | -1.92 (inactive) | 0.268 | 2.31 (inactive) | 0.0711 | -0.193 | -0.731 | -0.0967
9 | O=C1NC(=O)C2C1C=CC(C(O)c1ccco1)N2Nc1ccc(Cl)cc1Cl (stereo not given) | 0.232 | -25.2 (active) | -1.67 (inactive) | -0.647 (inactive) | 1.72 | -1.49 (inactive) | -0.103 | 0.223 | 0.417 | -0.0362
10 | CCCCCN1CC=CC23O[C@@H]4C=CCCOC(=O)C4[C@H]2C(=O)N(CCCCCCO)[C@@H]3C1=O (stereo not given in full) | 0.812 | -0.0966 (inactive) | -0.0045 (inactive) | -0.0168 (inactive) | 3.49 | 0.313 (inactive) | -0.423 | -0.362 | -0.135 | -0.282
11 | COC(=O)[C@@]1(Cc2ccc(OC)cc2)[C@H]2c3cc(C(=O)N4CCCC4)n(CCc4c[nH]c5ccc(OC)cc45)c3C[C@H]2CN1C(=O)c1ccccc1 | 0.0079 | 0.425 (inactive) | 1.84 (inactive) | 4.15 (inactive) | 3.03 | -0.669 (inactive) | 0.722 | -0.0307 | 1.02 | 0.318
12 | O=C(Cc1ccccc1)[C@H]1C2C=CCCC(c3ccccc3)=C2CN1Cc1ccccc1 (stereo not given in full) | 0.044 | -0.213 (inactive) | -1.29 (inactive) | -0.481 (inactive) | -0.862 | 2.42 (inactive) | -0.207 | -0.0884 | -0.433 | -0.0828
13 | COc1ccc(C#Cc2ccc3c(c2)[C@]2(C(=O)N3)[C@H](c3ccc(O)cc3)N3[C@H](c4ccccc4)[C@H](c4ccccc4)OC(=O)[C@H]3[C@@H]2C(=O)Nc2nc3ccccc3s2)cc1 | 1.55 | 1.51 (inactive) | -0.924 (inactive) | -0.221 (inactive) | 3.07 | 1.92 (inactive) | 0.334 | 0.46 | 1.05 | 0.484
14 | Cc1ccc(S[C@]2(C(=O)NCCN3CCOCC3)CC(=O)N(Cc3ccccc3Cl)[C@@H]2c2ccc(CO)cc2I)cc1 | 0.443 | -0.841 (inactive) | -3.57 (inactive) | 0.665 (inactive) | 2.77 | -0.373 (inactive) | 0.508 | -0.064 | -0.364 | -0.455
15 | CCOC(=O)C[C@H]1[C@H](OC(=O)c2cc3ccccc3oc2=O)[C@@H](NC(=O)CC(C)C)c2cc(OCCCO)ccc2N1C(=O)c1ccc2ccccc2n1 | 1.04 | 0.475 (inactive) | 0.376 (inactive) | 0.665 (inactive) | 1.09 | -0.588 (inactive) | -0.0916 | 0.746 | 0.982 | 0.326
16 | CCCNC(=O)[C@@H]1c2ccccc2C(=O)N(Cc2ccc(OC(F)(F)F)cc2)[C@H]1c1ccc(CO)cc1 | 0.428 | 0.645 (inactive) | 0.0302 (inactive) | -0.174 (inactive) | 2.12 | 0.937 (inactive) | 0.0286 | -0.0211 | 0.0529 | -0.0316
17 | CN(C)C(=O)[C@]1(Cc2ccccc2CN=[N+]=[N-])N=C(c2ccc(OCCCO)cc2)O[C@@H]1c1ccccc1 | 1.57 | -0.545 (inactive) | -1.07 (inactive) | 20.8 (active) | 3.29 | -0.915 (inactive) | -0.0352 | 0.104 | 0.439 | 0.0958
18 | COc1ccc([Si](C)(C)[C@@H]2[C@@H](CCO)O[C@]3(C(=O)N(Cc4ccccc4)c4ccc(N5C(=O)c6cccc7cccc5c67)cc43)[C@H]2C)cc1 | 0.473 | 0.849 (inactive) | 1.97 (inactive) | 37.1 (active) | 0.984 | 0.89 (inactive) | -0.186 | -0.129 | -0.0162 | -0.177
19 | C#CCN([C@@H](Cc1ccccc1)C(=O)OC)[C@@H](/C=C/C1CC1)[C@H](O)Cc1ccccc1 | -0.59 | -0.464 (inactive) | -1.22 (inactive) | -0.0898 (inactive) | 0.209 | -0.807 (inactive) | -0.0051 | 0.0503 | -0.525 | -0.307
20 | CCCC[C@@H](O)C1=C(COc2ccccc2)C[C@H]2C(=O)N(Cc3ccccc3)C(=O)[C@H]2[C@H]1CO | 0.287 | 0.298 (inactive) | -0.336 (inactive) | 0.361 (inactive) | 0.492 | 0.672 (inactive) | -0.0907 | 0.517 | 0.323 | -0.0828
21 | CCCCCC1=C2CNC(C)(C(=O)OC)C=C2C(C)C1=O (stereo not given) | -0.998 | 0.511 (inactive) | 1.7 (inactive) | 1.48 (inactive) | 1.14 | -0.67 (inactive) | 0.118 | -0.947 | -0.426 | -0.0581
22 | C=CC[C@@H](OC(=O)Nc1ccc(SC)cc1)c1ccc(O)c(F)c1 | 0.803 | -21.2 (active) | -19.9 (active) | -0.545 (inactive) | 0.724 | 1.81 (inactive) | 0.0276 | 0.713 | -0.0238 | -0.105
23 | [N-]=[N+]=Nc1ccccc1[C@@H]1OC(c2ccc(OCCCO)cc2)=N[C@]1(Cc1ccccc1)C(=O)N1CCCCC1 | 1.53 | -0.286 (inactive) | -0.487 (inactive) | 1.49 (inactive) | 3.27 | 0.27 (inactive) | 0.0277 | 0.847 | 1.04 | 0.001
24 | CCCN1C(=O)[C@]2(Cc3ccccc31)N=C(c1ccc(OCCCO)cc1)O[C@@H]2c1ccccc1 | 1.55 | -1.49 (inactive) | -2.93 (inactive) | 1.44 (inactive) | 2.74 | -0.0411 (inactive) | -0.0391 | 1.66 | 1.03 | -0.139
25 | CC[C@@H]1C=C(C(=O)O)[C@H](c2ccc(C#N)cc2)N1S(=O)(=O)c1ccc(C)cc1 | 0.799 | -0.407 (inactive) | -0.185 (inactive) | -0.104 (inactive) | 3.47 | 0.405 (inactive) | 0.283 | -0.911 | 0.314 | 0.122
26 | COc1ccc(CCNC(=O)[C@@]2(Cc3ccccc3I)c3ccccc3C(=O)N(C3CCCCC3)[C@H]2c2ccc(CO)cc2)cc1 | 1.36 | -2.01 (inactive) | -1.81 (inactive) | -0.742 (inactive) | 2.3 | -1.41 (inactive) | -0.0176 | -0.275 | 0.566 | -0.115
27 | COc1cc2c(cc1O)C=[N+](Cc1sc3ccccc3c1Cl)CC2 | 0.286 | -1.02 (inactive) | -15.5 (active) | -1.31 (inactive) | -0.0121 | 0.461 (inactive) | 0.0216 | 0.346 | -0.119 | -0.126
28 | O=c1cccc(-c2ccc([N+](=O)[O-])cc2)o1 | 1.03 | -0.778 (inactive) | 1.25 (inactive) | -0.495 (inactive) | 0.706 | 0.188 (inactive) | -0.139 | 1.17 | 0.375 | -0.0644
29 | CCCCCCCCCCC(O)C1C=CC2C(=O)N(c3ccccc3)C(=O)C2N1Nc1ccc(C#N)cc1 (stereo not given) | 1.37 | 0.614 (inactive) | 0.53 (inactive) | 2.57 (inactive) | 3.36 | -0.983 (inactive) | 0.12 | 0.0931 | 1.09 | 0.0288
30 | CCCC#C[Si](O[C@H](CC)c1cn([C@H](C)c2ccccc2)nn1)(C(C)C)C(C)C | 0.817 | -0.764 (inactive) | -10.2 (active) | -3.25 (inactive) | 1.05 | 2.37 (inactive) | 0.0539 | 0.316 | 0.579 | 0.359
